Entries with a potency or affinity are not part of this list. The source made the active and inactive calls. The rule behind the calls is not given here.

This test can be described thus: HEK293 cell viability loss – plate reader, cherry-pick, cytotoxicity control, dose response (AID 651899).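 Note: cells exposed to compound for 48 hours.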 The settings on record: series mostly up to 26 µM.
Take `O=C(Nc1cccnc1)C1CCN(S(=O)(=O)c2ccc(Cl)cc2)CC1`: the call was inactive.

Consider `CCC(CO)[n+]1c(C)cc(/C=C2\Sc3ccccc3N2Cc2ccccc2)cc1C` (centres undefined), for which the call was inactive.

On to `Nn1c(SCCOc2ccccc2)nnc1-c1cccnc1`, for which the molecule was classed as inactive.

As to `Cc1ccc(-c2nn(CCC(=O)Nc3cccnc3)c(=O)c3ccccc23)cc1`, the molecule was classed as inactive.

The values are drawn from PubChem BioAssay AID651899 (Broad Institute, 2012).
